The record followed here is ChEMBL document CHEMBL3988442, “University of Dundee, Small-Polar-MMV Screening Library” (2021).

Assay [1] addresses T1, Aspartate--tRNA(Asp/Asn) ligase (Mycobacterium tuberculosis (strain ATCC 25618 / H37Rv)) (UniProt P9WFW3).
T1 sequence (whole entry): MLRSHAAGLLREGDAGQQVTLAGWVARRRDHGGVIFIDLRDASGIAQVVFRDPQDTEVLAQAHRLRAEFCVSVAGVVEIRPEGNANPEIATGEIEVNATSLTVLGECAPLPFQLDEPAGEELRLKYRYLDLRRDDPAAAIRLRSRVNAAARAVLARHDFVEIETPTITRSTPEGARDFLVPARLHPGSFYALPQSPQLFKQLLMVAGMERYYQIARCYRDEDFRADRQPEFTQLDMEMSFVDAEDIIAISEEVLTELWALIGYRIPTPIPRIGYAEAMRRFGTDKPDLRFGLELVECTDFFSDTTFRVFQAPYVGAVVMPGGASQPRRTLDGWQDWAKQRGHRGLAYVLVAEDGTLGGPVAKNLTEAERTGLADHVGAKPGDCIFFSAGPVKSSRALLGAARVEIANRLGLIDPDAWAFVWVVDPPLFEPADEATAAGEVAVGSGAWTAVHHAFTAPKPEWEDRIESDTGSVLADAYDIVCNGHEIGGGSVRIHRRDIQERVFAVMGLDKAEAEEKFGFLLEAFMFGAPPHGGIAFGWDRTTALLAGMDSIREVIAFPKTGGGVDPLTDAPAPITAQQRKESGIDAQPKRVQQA
As to the kind of experiment: Assay for Asp RNA synthetase-1 from Mycobacterium tuberculosis. Format: functional. The following applies: 30 µM. More on the design: scale not given: direction of the effect not stated beside the values.

The target in assay [2] is Shiga toxin 2 (Escherichia coli O157:H7) (UniProt P09385+P09386). As to the kind of experiment: E. coli 0.157:H7 Shiga Toxin SOP - stx2 screening assay. Format: functional. More on the design: scale not given: direction of the effect not stated beside the values. The following applies: 30 µM.

With `Cn1c(C2CC2)nc2c1CCN(CCS(=O)(=O)c1ccccc1)C2`, the Percent Effect in assay [1] was -5.83%; in assay [2] it was 6.27%.
As for `CCCNC(=O)c1cc2c(c3ccccc3n2C)n1C(=O)N(C)C`, the values for the Percent Effect in assay [1] and in assay [2] were 2.3% and -2.9%, respectively.
In the case of `O=C(NCc1ccco1)[C@H]1C[C@H]2OCC[C@H]2N(S(=O)(=O)C2CC2)C1`, the Percent Effect in assay [1] was 0.786%; in assay [2], -24.1%.
Regarding `NC(=O)Cn1cc(NC(=O)N2CCCC2)cn1`, the results for the Percent Effect in assay [1] and in assay [2] were -2.12% and -31.6%, respectively.
The corresponding values for `CS(=O)(=O)N1Cc2nccn2CC(Cn2ncccc2=O)C1` (stereo not given) are 1.17% and -8.61%.
The corresponding values for `COc1ccnc(C(=O)N2CCCC(c3noc(C)n3)C2)c1` (stereo not given) are 0.885% and 1.38%.
For `CN(C)CC1(O)CCN(S(=O)(=O)c2ccc(F)cc2)C1` (stereo not given), the Percent Effect in assay [1] is -0.491%; in assay [2] it was 12.7%.
As to `Cc1nc(C2(O)CCCNCC2)sc1CCOc1ccc(Cl)cc1` (stereo not given), the Percent Effect in assay [1] is -4%; in assay [2], -45.5%.
The corresponding values for `CCc1nc2ccccc2c(=O)n1CC1(O)CCN(S(C)(=O)=O)CC1` are 4.54% and -2.21%.
The corresponding values for `COc1c(CNCCNC(=O)Cc2ccc(F)cc2)c(C)nn1C` are 1.84% and 30.8%.
`CNC(=O)COc1ccccc1CNC1CCc2ncnn2C1` (stereo not given): the Percent Effect in assay [1] was -0.833%; in assay [2], -29.9%.
`CNS(=O)(=O)c1cccc(C(C)NCc2cccc(OC)c2)c1` (stereo not given): the Percent Effect in assay [1] is 0.915%; in assay [2], -24.3%.
The corresponding values for `Nc1nc2c(c(=O)[nH]1)CCN(C(=O)c1cccc3nccnc13)C2` are 6.9% and -31.4%.
Taken in the same sequence, the figures for `Cc1nc(NC2CCCC2)cc(C2CCN2C(=O)c2cccnc2)n1` (stereo not given) were 2.75% and 2.33%.
For `Cc1cnn(C2CCCN(C(=O)c3sccc3C#N)C2)c1` (stereo not given), the Percent Effect in assay [1] was 1.95%; in assay [2], -36.4%.
As for `COc1cccc(C2CCCN2C(=O)c2cc3c([nH]c2=O)CCC3)c1` (stereo not given), the Percent Effect is 1.28% in assay [1] and -5.59% in assay [2].
The corresponding values for `CS(=O)(=O)NC1CCN(C(=O)NCCc2ccccc2F)CC1` are -3.88% and -19.2%.
As for `Cc1ncsc1CN1C[C@H](C(=O)N2CCCO2)[C@@H]2CCO[C@@H]2C1`, the Percent Effect in assay [1] was -1.48%; in assay [2], -4.78%.
The corresponding values for `O=C(NCCCO)C1CC(=O)N(c2n[nH]c3cccc(F)c23)C1` (stereo not given) are 0.29% and -34.7%.
`O=C(c1ccc(Br)o1)N1CCN(Cc2ccc(OC(F)(F)F)cc2)CC1`: the Percent Effect in assay [1] is -5.95%; in assay [2], 16.1%.
On to `O=C(Nc1ccc(N2CCCC2)nc1)N1CCc2ccccc2C1`, for which the Percent Effect is 2.91% in assay [1] and -147% in assay [2].
Take `CC(=O)N1[C@H](Cn2cncn2)C[C@@H]2CN(S(C)(=O)=O)CC[C@@H]21`: the Percent Effect in assay [1] is 2.85%; in assay [2], -36.4%.
For the compound `COCC(=O)N1CCC(c2noc3nc(C)cc(C(F)(F)F)c23)CC1`, the Percent Effect in assay [1] was 3.71%; in assay [2], -10.9%.
On to `NC(=O)c1csc(C(=O)N2CCCCC2Cn2cccn2)c1` (stereo not given), for which the Percent Effect was -1.92% in assay [1] and 6.89% in assay [2].
For the compound `CCOc1cccc(NS(=O)(=O)c2cc(C)c(C(=O)O)s2)c1`, the Percent Effect was 1.62% in assay [1] and -10.3% in assay [2].
Taken in the same sequence, the figures for `Cc1cc(C)cc(NC(=O)CN2CCCC(n3cncn3)C2)c1` (stereo not given) were -0.903% and 12.2%.
The corresponding values for `COc1c(C2CCCN2Cc2c(C)noc2C)c(C)nn1C` (stereo not given) are 1.48% and 6.54%.
For `O=C(Cn1ccc2ccc(Br)cc21)NC[C@@H]1CCCN2CCCC[C@H]12`, the Percent Effect in assay [1] is -3.66%; in assay [2], -42.1%.
The corresponding values for `Cc1nccn1-c1nccnc1C1CCN(Cc2ccc(F)cc2)CC1` are -0.338% and -6.1%.
Take `Cc1cnn(CC2CCCN2c2nn3cc(C)nc3s2)c1` (stereo not given): the values for the Percent Effect in assay [1] and in assay [2] were -9.79% and -13.5%, respectively.
Taken in the same sequence, the figures for `COc1c(CNC2CCN(c3ncccn3)CC2)c(C(C)C)nn1C` were -2.81% and 30.1%.
On to `NC(=O)CC1CCN(C(=O)CCOc2ccc(Cl)cc2)CC1`, for which the figures for the Percent Effect in assay [1] and in assay [2] were -1.03% and 32.7%, respectively.
`CCOc1ccc(C#N)cc1NCC(=O)Nc1cc(F)ccc1F`: the Percent Effect was -5.91% in assay [1] and 5.62% in assay [2].
Turning to `O=C(NCCOc1ncc(Cl)cc1Cl)c1ccncc1F`, the Percent Effect in assay [1] is -3.03%; in assay [2] it was 1.2%.
On to `Cc1csc(C2CCCN(C(=O)c3cnc[nH]3)C2)n1` (stereo not given), for which the Percent Effect is 5.76% in assay [1] and 16.6% in assay [2].
Turning to `Cc1cc(C)n(CC2CCCN2C(=O)Cc2c(C)noc2C)n1` (stereo not given), the Percent Effect in assay [1] is 7.79%; in assay [2], 9.09%.
Taken in the same sequence, the figures for `Cc1cc(=O)[nH]c(CCNC(=O)C(c2ccc(F)cc2)N(C)C)n1` (stereo not given) were -1.19% and -71.7%.
The corresponding values for `CCS(=O)(=O)NC(C(=O)NC)c1ccc(F)c(F)c1` (stereo not given) are -0.436% and 10.3%.
`Cc1noc(C)c1CCC(=O)N1CCCN(Cc2cscn2)CC1`: the Percent Effect in assay [1] is -0.789%; in assay [2] it was 27.4%.
As for `CNC(=O)c1cnc(/C=C/c2ccc(OC)c(O)c2)s1`, the Percent Effect was 1.65% in assay [1] and -56.5% in assay [2].
Taken in the same sequence, the figures for `CN1CCN(c2cc(CNC(=O)c3ccc(=O)[nH]n3)ccn2)CC1` were -0.544% and -57.8%.
The corresponding values for `CCCS(=O)(=O)N1CCOCC2(CCN(c3ccccn3)C2)C1` (stereo not given) are -2.85% and -23.9%.
On to `Cc1nc(C)n(CC2CCCN2CCCc2ccccc2)n1` (stereo not given), for which the figures for the Percent Effect in assay [1] and in assay [2] were 0.747% and -14.3%, respectively.
As for `O=C1CC(c2cccnc2)C2(CCN(S(=O)(=O)C3CC3)CC2)N1` (stereo not given), the Percent Effect in assay [1] was -1.76%; in assay [2], 4.96%.
In the case of `CC(C)(C)c1cn2nc(N3CCOC(Cn4cncn4)C3)sc2n1` (stereo not given), the Percent Effect was -2.01% in assay [1] and -8.88% in assay [2].
